Several values for one entry are separate records, joined by “and”; a condition that tells them apart may be missing. Equal values may be shown once. Results filed as inconclusive are left out. Activity calls are given as the source filed them. The call rests on the fitted dose curve; in most records, active means well fitted curve in the direction sought with a large enough effect; inconclusive means small, poorly fitted or top-dose-only effect, or another doubt; inactive means no such curve, though single readings can be large; an effect the other way counts as inactive or inconclusive.
Assays:
[1] = Vero cells viability qHTS for Zika virus inhibitors (AID 1347167); details: cytotoxicity counter-screen (Zika); series mostly up to 45.9 µM; further: on the % scale 0 is the no-effect control and ±100 the full control effect
Procedure, shortened: (§1)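 Compounds were tested in concentration series on cells grown in DMEM containing 4% FBS. After 24 to 48 hours, cellular ATP was measured by luminescence with CellTiter Glo.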

[2] = HepG2 cells viability qHTS for Zika virus inhibitors (AID 1347168); details: Zika counter-screen; series mostly up to 45.9 µM; further: potency means the concentration at half of the fitted maximal effect
Procedure, shortened: as §1

[3] = Tertiary RLuc qRT-PCR qHTS assay for Zika virus inhibitors (AID 1347169); details: infected Vero cells, reporter luminescence, 48-72 h; series mostly up to 45.9 µM; further: top concentration of the series differs between compounds; on the % scale 0 is the no-effect control and ±100 the full control effect; nearly all actives have a fitted effect of over 55% in size
Procedure, shortened: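 Vero cells (1,000 per well) plated overnight at 37 degrees C, treated with compound in DMSO, then infected with recombinant ZIKV-RLuc (Cambodian) at MOI 1-2 for 48-72 hrs. Live-cell Renilla luciferase substrate added; luminescence read after 1-1.5 hrs.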

[4] = OV-KATE Cancer Cell Toxicity qHTS against the NCATS CANVASS Library (AID 1347345); details: OV-KATE cells viability, CellTiter-Glo luminescence, 72 h; series mostly up to 38.3 µM; further: on the % scale 0 is the no-effect control and ±100 the full control effect
Procedure, shortened: (§2)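 Bortezomib titration and single-dose wells served as plate controls. Test compounds, 11 points, acted on 1000 cells/well for 72 h at 37 degrees C; CellTiter-Glo luminescence quantified remaining viable cells.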

[5] = HPAF-II Cancer Cell Toxicity qHTS against the NCATS CANVASS Library (AID 1347346); details: HPAF-II viability, CellTiter-Glo ATP luminescence, 72 h; series mostly up to 38.3 µM; further: on the % scale 0 is the no-effect control and ±100 the full control effect; nearly all actives have a fitted effect of over 55% in size
Procedure, shortened: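 Luminescence from CellTiter-Glo, added after 72 h compound exposure and a 15 min room-temperature incubation, served as the viability readout. HPAF-II cells (1000/well) received an 11-point concentration series.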

[6] = UWB1.289 Cancer Cell Toxicity qHTS against the NCATS CANVASS Library (AID 1347347); details: UWB1.289 viability, CellTiter-Glo luminescence, 72 h; series mostly up to 38.3 µM; further: on the % scale 0 is the no-effect control and ±100 the full control effect; nearly all actives have a fitted effect of over 60% in size
Procedure, shortened: as §2

[7] = OV-SAHO Cancer Cell Toxicity qHTS against the NCATS CANVASS Library (AID 1347348); details: OV-SAHO viability, CellTiter-Glo luminescence, 72 h; series mostly up to 38.3 µM; further: on the % scale 0 is the no-effect control and ±100 the full control effect; nearly all actives have a fitted effect of over 55% in size
Procedure, shortened: as §2

[8] = Panc-1005 Cancer Cell Toxicity qHTS against the NCATS CANVASS Library (AID 1347349); details: Panc-1005 viability, CellTiter-Glo luminescence, 72 h; series mostly up to 38.3 µM; further: on the % scale 0 is the no-effect control and ±100 the full control effect; nearly all actives have a fitted effect of over 60% in size
Procedure, shortened: as §2

[9] = SW1088 Cancer Cell Toxicity qHTS against the NCATS CANVASS Library (AID 1347350); details: SW1088 viability, CellTiter-Glo luminescence, 72 h; at 38.3 µM (top of the series); further: nearly all actives have a fitted effect of over 75% in size
Procedure, shortened: as §2

[10] = U-118MG Cancer Cell Toxicity qHTS against the NCATS CANVASS Library (AID 1347351); details: U-118MG viability, CellTiter-Glo luminescence, 72 h; series mostly up to 38.3 µM; further: on the % scale 0 is the no-effect control and ±100 the full control effect
Procedure, shortened: as §2

[11] = COV-362 Cancer Cell Toxicity qHTS against the NCATS CANVASS Library (AID 1347352); details: COV-362 viability, CellTiter-Glo luminescence, 72 h; series mostly up to 38.3 µM; further: on the % scale 0 is the no-effect control and ±100 the full control effect
Procedure, shortened: (§3)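 Luminescent ATP read-out (CellTiter-Glo, 15min at room temperature) measures survival after cells face an 11-point compound series for 72 hours at 37 degrees C/5% CO2.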

[12] = A2780 Cisplatin Sensitive Ovarian Cancer Cell Toxicity qHTS against the NCATS CANVASS Library (AID 1347353); details: A2780 ovarian cancer viability, ATPLite luminescence, 72 h; at 46.1 µM (top of the series); further: nearly all actives have a fitted effect of over 60% in size
Procedure, shortened: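 Luminescent ATP content (ATPLite, 10 min at room temperature) served as the read-out after cells had been exposed to compounds for 72 hours at 37 °C. Dosing followed an 11-point concentration series.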

[13] = UWB1.289-WTBRCA1 Cancer Cell Toxicity qHTS against the NCATS CANVASS Library (AID 1347354); details: UWB1.289-WTBRCA1 viability, CellTiter-Glo luminescence, 72 h; series mostly up to 38.3 µM; further: on the % scale 0 is the no-effect control and ±100 the full control effect
Procedure, shortened: as §3

[14] = HEK-293 Cancer Cell Toxicity qHTS against the NCATS CANVASS Library (AID 1347355); details: HEK-293 viability, CellTiter-Glo luminescence, 72 h; at 46.1 µM (top of the series); further: nearly all actives have a fitted effect of over 65% in size
Procedure, shortened: as §3

[15] = HPAF-II 24hr Apoptosis Induction qHTS against the NCATS CANVASS Library (AID 1347356); details: HPAF-II caspase-3/7 Caspase-Glo luminescence; series mostly up to 46.1 µM; further: 0% is about no effect
Procedure, shortened: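 Luminescent caspase-3/7 signal (DEVD substrate, Caspase-Glo) served as read-out, taken 15 min after reagent addition to HPAF-II cells exposed 24 h to compounds.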

[16] = HEK293 18hr Apoptosis Induction qHTS against the NCATS CANVASS Library (AID 1347357); details: HEK293 caspase-3/7 Caspase-Glo luminescence; series mostly up to 46.1 µM; further: 0% is about no effect
Procedure, shortened: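 HEK293 cells (500 per well, DMEM with 10% FBS) were treated with natural products, incubated 18 hours at 37 degrees C, then caspase-3/7 activity was read by Caspase-Glo luminescence after 15 min at room temperature.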

[17] = HPAF-II 12hr Apoptosis Induction qHTS against the NCATS CANVASS Library (AID 1347358); details: HPAF-II caspase-3/7 Caspase-Glo luminescence; series mostly up to 46.1 µM; further: 0% is about no effect
Procedure, shortened: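 500 HPAF-II cells/well; cmpds 11-pt; 12 hr, 37 degrees C/5% CO2; Caspase-Glo 3/7 added, 15 min RT dark; luminescence read. Doxorubicin titration as control.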

[18] = HEK293 24hr Apoptosis Induction qHTS against the NCATS CANVASS Library (AID 1347359); details: HEK293 caspase-3/7 activation, Caspase-Glo luminescence; series mostly up to 46.1 µM; further: 0% is about no effect
Procedure, shortened: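 Caspase-3/7 activation measured as luminescence from the DEVD-based Caspase-Glo reagent, 15 min at room temperature, following 24-hour compound treatment of HEK293 cells.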

[19] = HPAF-II 18hr Apoptosis Induction qHTS against the NCATS CANVASS Library (AID 1347360); details: HPAF-II caspase-3/7 luminescence; series mostly up to 46.1 µM; further: 0% is about no effect
Procedure, shortened: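 HPAF-II cells (500/well, DMEM + 10% FBS) were exposed to compounds for 18 hours at 37 degrees C. Caspase-3/7 activity was then read by Caspase-Glo 3/7 luminescence after 15 min at room temperature.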

[20] = HEK293 12hr Apoptosis Induction qHTS against the NCATS CANVASS Library (AID 1347361); details: HEK293 caspase-3/7 Caspase-Glo luminescence; series mostly up to 46.1 µM; further: 0% is about no effect
Procedure, shortened: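 Read-out: Caspase-Glo 3/7 luminescence (DEVD substrate), 15 min RT. Preceded by 12 h compound exposure of HEK293, 500 cells/well, 11-pt qHTS titration; doxorubicin titration as control.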

CC(=O)N(C)c1cccc(-c2ccnc3c(C(=O)c4cccs4)cnn23)c1
inactive: Potency [1] | Potency [2]

O=C1C(I)=CC(=C(c2cc(I)c(O)c(I)c2)c2ccccc2C(=O)O)C=C1I
inactive: activity change, negative = inhibition [3] 34.1% [at 1.74 µM]

Nc1c(Cl)c(Cl)c(Cl)c(Cl)c1Cl
inactive: outcome [3]

CN(C)[C@@H]1C(=O)C(C(N)=O)=C(O)[C@@]2(O)C(=O)C3=C(O)c4c(O)cccc4[C@@](C)(O)[C@H]3[C@H](O)[C@@H]12
inactive: Potency [1] | Potency [2] | outcome [3]

CC1=C(O)C(=O)C=C2C1=CC=C1[C@@]2(C)CC[C@@]2(C)[C@@H]3C[C@](C)(C(=O)O)CC[C@]3(C)CC[C@]12C
active: Potency [2] 18.5 µM and 7.37 µM

NCCc1c[nH]c2ccc(O)cc12
inactive: outcome [4] | outcome [5] | outcome [6] | outcome [7] | outcome [8] | outcome [9] | outcome [10] | outcome [11] | outcome [12] | outcome [13] | outcome [14] | outcome [15] | outcome [16] | outcome [17] | outcome [18] | outcome [19] | outcome [20]

NCCc1c[nH]c2ccccc12
inactive: outcome [4] | outcome [5] | outcome [6] | outcome [7] | outcome [8] | outcome [9] | outcome [10] | outcome [11] | outcome [12] | outcome [13] | outcome [14] | outcome [15] | outcome [16] | outcome [17] | outcome [18] | outcome [19] | outcome [20]

O=[N+]([O-])c1c(Cl)c(Cl)cc(Cl)c1Cl
inactive: activity change, negative = inhibition [3] 77.7% [at 3.57 µM]

C=CCN1CC[C@]23CCCCC2[C@H]1Cc1ccc(O)cc13 (stereo not given in full)
inactive: Potency [1] | Potency [2] | outcome [3]

CC(C)Oc1cccnc1N(C)C1CCN(Cc2ccccc2)CC1
inactive: Potency [1] | Potency [2] | outcome [3]

O=C(O)c1cc(Oc2ccc(C(F)(F)F)cc2Cl)ccc1[N+](=O)[O-]
inactive: activity change, negative = inhibition [3] 35.5% [at 1.74 µM]
